According to the supplement of paper PMC6555819:

Key:
Test in all cases: PBM binding z-score (relative to random genomic background probes); higher = stronger binding; sequences stand for … in GC…GCGATTGACAGCGTAGAATGAAGG
[1] = tested on: RARb homodimer (NR concentration 270 nM)
Procedure, shortened: (§1)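 Random background probes are the reference for binding z-scores. These scores derive from regression-normalized fluorescence on custom Agilent 4×180K protein-binding microarrays incubated 1 h with ligand-free nuclear receptor dimers. Binding was detected with antibodies against each partner (one per run).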

[2] = tested on: RARg:RXRa (NR concentration 270 nM, RXRa partner concentration 90 nM)
Procedure, shortened: as §1

[3] = tested on: RARg homodimer (NR concentration 270 nM)
Procedure, shortened: as §1

[4] = tested on: RXRa DBDmut IVT, anti-RXR (DBD mutation: RXRa K156A/R161A, NR concentration 90 nM)
Procedure, shortened: as §1

[5] = tested on: RXRa homodimer (NR concentration 180 nM)
Procedure, shortened: as §1

[6] = tested on: THRa:RXRa (NR concentration 90 nM, RXRa partner concentration 90 nM)
Procedure, shortened: as §1

[7] = tested on: THRa homodimer (NR concentration 90 nM)
Procedure, shortened: as §1

[8] = tested on: VDR homodimer (NR concentration 270 nM)
Procedure, shortened: as §1

Row | Sequence | PBM binding z-score [1] | PBM binding z-score [2] | PBM binding z-score [3] | PBM binding z-score [4] | PBM binding z-score [5] | PBM binding z-score [6] | PBM binding z-score [7] | PBM binding z-score [8]
1 | TCATATAGGTAAATGCTAGGTGAAAGTACGATCT | 0.7 | 0.683 | 0.548 | 1.67 | 1.26 | 1.6 | 0.701 | 0.431
2 | ACTAGTTGGTCAGGTGAGGTCACACACAATTCGG | 4.31 | 4.16 | 4.17 | 1.23 | 4.21 | 4.85 | 5.01 | 4.61
3 | GCTTGTAGATCAAGGTTAAGAACGACTAAGCTAA | 0.388 | 0.414 | 0.334 | 0.11 | 0.789 | 1.25 | -0.079 | 0.0114
4 | CCGAGTAGGTTATCGGGCATTCAGGCAACGGTGA | 0.614 | 0.431 | 0.479 | -0.164 | 0.45 | 0.172 | -0.196 | -0.435
5 | TCTAGCAGGCCAGAGGGTCAATCAAGAGGTACGG | 2.63 | 2.97 | 2.14 | -0.246 | 2.87 | 1.62 | -0.729 | 0.802
6 | CCTACTGGGCCAGTCAGAGGTCATTGATCATATG | 3.65 | 3.94 | 2.79 | 0.705 | 3.71 | 2.94 | 1.03 | 3.27
7 | TCAATGAGGTTATAAGATCAGGGAACGTTGCAAA | 0.57 | 1.52 | 0.993 | 1.75 | 2.19 | 1.84 | 0.0539 | 0.536
8 | CGTTACGGGTCAAGGTTATAGCACGGGTGGTACG | 3.67 | 4.89 | 4.88 | 0.953 | 5.7 | 3.24 | 0.918 | 1.42
9 | ACTCAGAGGACAAAGGTCAGAGCTACGCCAGTGA | 4.56 | 6.51 | 5.89 | 1.84 | 6.06 | 3.44 | 0.705 | 1.43
10 | AATCCAGGGTCACTAGGCCAGAGTAGGTACGAAT | 3.4 | 5.39 | 4.98 | 2.49 | 5.55 | 3.54 | 1.29 | 2.57
11 | GCTCGGAGGACAAGGTCAGAGCGTTGTCCGTAGA | 2.97 | 3.26 | 3.69 | 0.33 | 2.43 | 2.89 | 1.25 | 0.555
12 | TCTTGTTGATCAATAGAGGTTAAGAAAGTGCGCT | 1.09 | 0.58 | 0.28 | 0.766 | 1.48 | 1.58 | -0.22 | 0.411
13 | GCTTACGGGTCAAGGGTTATAGCATGAATAGAAT | 3.07 | 5.54 | 4.39 | 1.86 | 7.3 | 3.14 | 0.219 | 0.975
14 | CCTTACGGGTCACGAAGTTATAGCACGACGAGCG | 3.14 | 5.21 | 4.74 | 1.29 | 5.71 | 2.87 | 0.0516 | 0.721
15 | TCGAGTAGGTTATTCGGGGCATTCAGCCAACATA | 0.766 | 0.44 | 0.448 | 0.744 | 0.31 | 2.61 | 0.314 | 0.9
16 | TAGCCTAGGTCCTGGGCCAGTATACCACGCGAAC | -0.386 | -0.497 | -0.364 | -1.66 | -0.311 | -0.414 | -0.714 | -0.78
17 | ATCTGTAGGTTAGCTGGGGTCATTCAGACTAGGC | 3.81 | 4.01 | 3.04 | 1.83 | 5.13 | 5.16 | 3.21 | 5.38
18 | TGAATGAGTTTAAAGATCAGGGAACGTGGCGTCG | -0.301 | 0.427 | 0.222 | 3.12 | 0.84 | -0.0905 | -0.483 | 2.88
19 | TGAATGAGGTTGAAGATCAGGGAACGTGGCGTCG | -0.485 | 0.258 | 0.179 | -0.182 | 0.787 | 0.467 | -0.42 | -0.192
20 | TAGCCTAGCTCATGCGGGCCAGTATAGTGTCGGC | -1.08 | -0.81 | -0.912 | -1.45 | -0.694 | -1.65 | -1.25 | -0.887
21 | ATCGAATGGTCGACGAGGTGAGTATACACCGTTT | -0.00631 | 0.294 | 0.526 | -0.27 | 0.305 | 1.03 | 0.408 | -0.381
22 | TCTCGGAGGACACGATAGGTCAGAGCTCGACATC | 3.02 | 2.49 | 3.18 | 0.695 | 1.43 | 2.47 | 0.393 | 0.242
23 | TCATATAGGTAAAAGCTGAAAGTCGGTGTGGTAA | -0.59 | -0.0558 | -0.318 | 1.45 | 0.496 | -0.258 | -0.715 | -0.102
24 | CGTCCAAGGCCAATGCTAGGTCAGTGAAAGCATT | 2.64 | 2.16 | 1.94 | 0.513 | 0.218 | 2 | 0.569 | 0.135
25 | TCTAGTTGGTCAAAGGTGACACACTCGAAATGCG | 2.21 | 2.9 | 1.95 | 1.03 | 3.06 | 1.7 | 0.635 | 0.44
26 | GCAGACAGGTGAAACGCAGGTAACTAAGGGTGGC | 0.042 | 0.719 | 0.208 | -0.64 | 0.593 | 1.15 | -0.719 | -0.867
27 | CCAAACAGGTGAGAAGGTAACTCAGCCTCGATTA | 0.453 | 0.434 | 0.256 | -0.0242 | 0.335 | 0.199 | 0.0192 | -0.08
28 | TCTAGTTGGTCAAAGGGCACACACTCGAAATGCG | 2.36 | 2.72 | 1.97 | 0.876 | 2.62 | 1.12 | -0.0377 | 0.575
